# From ChEMBL document CHEMBL3988442, “University of Dundee, Small-Polar-MMV Screening Library” (2021)
# For some assays here: Measured potencies and affinities stand elsewhere.
# Key:
# Design in all cases: scale not given: direction of the effect not stated beside the values
# [1] = target: Protein translocase subunit SecA (Escherichia coli (strain K12)) (UniProt P10408); assay: Assay to Identify E. coli SecA ATPase Inhibitors; type: functional; conditions: 30 µM
# [2] = target: T1, Ubiquitin-activating enzyme e1, putative (Leishmania donovani (strain BPK282A1)) (UniProt E9BSI1); assay: Leishmania donovani Ubiquitin Activating Enzyme (LdE1); type: functional; conditions: 30 µM
# T1 sequence (whole entry): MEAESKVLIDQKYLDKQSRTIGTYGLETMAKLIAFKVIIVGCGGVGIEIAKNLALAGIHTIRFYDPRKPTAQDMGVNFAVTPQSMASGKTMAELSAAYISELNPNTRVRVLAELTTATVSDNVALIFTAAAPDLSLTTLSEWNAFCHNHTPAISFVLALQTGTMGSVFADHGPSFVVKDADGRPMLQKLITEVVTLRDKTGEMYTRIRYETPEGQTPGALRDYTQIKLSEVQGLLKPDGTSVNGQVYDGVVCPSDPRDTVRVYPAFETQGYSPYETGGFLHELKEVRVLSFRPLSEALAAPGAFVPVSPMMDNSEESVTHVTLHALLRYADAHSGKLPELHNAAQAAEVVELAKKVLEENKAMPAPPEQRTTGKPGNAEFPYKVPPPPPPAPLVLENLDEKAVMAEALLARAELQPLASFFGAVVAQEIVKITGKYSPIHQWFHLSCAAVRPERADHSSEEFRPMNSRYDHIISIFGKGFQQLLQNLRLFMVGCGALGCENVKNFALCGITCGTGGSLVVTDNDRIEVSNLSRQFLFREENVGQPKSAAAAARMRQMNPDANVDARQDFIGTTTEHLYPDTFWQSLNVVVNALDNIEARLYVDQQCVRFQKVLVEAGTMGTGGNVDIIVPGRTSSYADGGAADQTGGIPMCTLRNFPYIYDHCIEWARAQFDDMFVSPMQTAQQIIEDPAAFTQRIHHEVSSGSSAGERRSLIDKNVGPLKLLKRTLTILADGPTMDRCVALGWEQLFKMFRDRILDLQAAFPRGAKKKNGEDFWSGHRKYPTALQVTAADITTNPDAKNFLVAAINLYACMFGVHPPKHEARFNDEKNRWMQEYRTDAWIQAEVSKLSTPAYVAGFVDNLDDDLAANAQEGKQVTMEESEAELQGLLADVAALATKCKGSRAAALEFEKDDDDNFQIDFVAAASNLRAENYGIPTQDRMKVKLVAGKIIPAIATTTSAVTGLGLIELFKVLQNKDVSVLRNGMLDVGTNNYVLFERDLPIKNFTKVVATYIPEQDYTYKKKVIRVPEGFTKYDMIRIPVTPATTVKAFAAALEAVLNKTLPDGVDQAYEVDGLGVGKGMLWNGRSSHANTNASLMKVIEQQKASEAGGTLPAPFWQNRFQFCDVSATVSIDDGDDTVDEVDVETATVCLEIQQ
# [3] = target: AMP-activated protein kinase, AMPK (Homo sapiens) (UniProt P54646+O43741+P54619+Q9UGJ0+Q9Y478+Q13131+Q9UGI9); assay: AMP-dependent Kinase enzyme assay. An in vitro enzyme assay that detects ADP turnover that is directly proportional to AMPK activity. This uses naive AMPK that is activated during the assay with MK-8722; type: functional; conditions: 30 µM
# [4] = target: Sialic acid-binding Ig-like lectin 9 (Homo sapiens) (UniProt Q9Y336); assay: Hs-Siglec9 ALPHAscreen SOP 20170721; conditions: 10 µM
# Sialic acid-binding Ig-like lectin 9 (Homo sapiens), sequence (Q9Y336 whole entry): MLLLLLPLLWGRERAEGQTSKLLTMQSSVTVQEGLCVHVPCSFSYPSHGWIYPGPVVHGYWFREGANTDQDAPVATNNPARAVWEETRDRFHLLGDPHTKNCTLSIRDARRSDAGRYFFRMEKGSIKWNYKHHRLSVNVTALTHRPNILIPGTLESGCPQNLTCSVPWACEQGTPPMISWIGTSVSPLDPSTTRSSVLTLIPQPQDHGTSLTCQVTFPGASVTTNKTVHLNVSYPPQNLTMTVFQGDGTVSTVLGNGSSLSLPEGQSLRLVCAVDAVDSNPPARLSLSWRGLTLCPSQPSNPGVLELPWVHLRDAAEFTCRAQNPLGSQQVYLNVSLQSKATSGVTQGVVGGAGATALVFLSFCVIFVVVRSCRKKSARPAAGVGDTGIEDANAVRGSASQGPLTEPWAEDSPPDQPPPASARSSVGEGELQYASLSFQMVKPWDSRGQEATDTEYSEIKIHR
# Trypanosoma cruzi = assay: Trypanosoma cruzi phosphomannomutase and mannose-1-phosphate guanylyltransferase assay; type: functional; conditions: 10 µM
# [5] = target: T2, Arginase-2, mitochondrial (Homo sapiens) (UniProt P78540); assay: in vitro enzyme assay to detect the production of urea directly proportional to the activity of Arginase II; type: functional; conditions: 33.3 µM; also: in the data most compounds retested in dose-response had high values
# T2 sequence (whole entry): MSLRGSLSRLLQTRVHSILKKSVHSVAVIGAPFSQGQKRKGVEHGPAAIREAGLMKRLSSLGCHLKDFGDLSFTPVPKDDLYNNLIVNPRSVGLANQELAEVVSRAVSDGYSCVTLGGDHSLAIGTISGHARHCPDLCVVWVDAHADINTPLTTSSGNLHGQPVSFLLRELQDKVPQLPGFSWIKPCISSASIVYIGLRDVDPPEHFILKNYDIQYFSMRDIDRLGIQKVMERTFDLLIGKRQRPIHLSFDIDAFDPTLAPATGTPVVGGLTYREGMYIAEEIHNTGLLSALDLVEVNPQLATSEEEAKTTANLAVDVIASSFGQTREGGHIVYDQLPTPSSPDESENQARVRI
# [6] = target: T3, Proteasome subunit beta (Trypanosoma cruzi) (UniProt O96673); assay: Trypanosoma cruzi proteasome chymotrypsin-like activity (TcProtChymo) assay.; also: in the data most compounds retested in dose-response had high values; type: functional; conditions: 9.37 µM
# T3 sequence (whole entry): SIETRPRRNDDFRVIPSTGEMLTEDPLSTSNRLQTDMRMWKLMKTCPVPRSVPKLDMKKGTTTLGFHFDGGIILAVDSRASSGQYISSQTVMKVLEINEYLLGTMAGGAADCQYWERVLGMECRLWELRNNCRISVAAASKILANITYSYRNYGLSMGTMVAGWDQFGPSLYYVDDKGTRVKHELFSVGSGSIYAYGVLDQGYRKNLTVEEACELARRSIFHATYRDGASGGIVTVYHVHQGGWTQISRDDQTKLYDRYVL
# Homo sapiens = species: Homo sapiens; assay: To identify inhibition of the IFN signalling (Jak-Stat) pathway via expression of an eGFP reporter gene under the control of an IFN-stimulated response element (ISRE) containing MxA promoter.; type: functional; conditions: 30 µM
# [7] = target: T4, Tyrosyl-tRNA synthetase, putative (Trypanosoma cruzi (strain CL Brener)) (UniProt Q4DSP6); assay: Trypanosoma cruzi tyrosyl tRNA synthetase (TcYRS) _High Tyrosine SOP; type: functional; conditions: 30 µM; also: in the data most compounds retested in dose-response had high values
# T4 sequence (whole entry): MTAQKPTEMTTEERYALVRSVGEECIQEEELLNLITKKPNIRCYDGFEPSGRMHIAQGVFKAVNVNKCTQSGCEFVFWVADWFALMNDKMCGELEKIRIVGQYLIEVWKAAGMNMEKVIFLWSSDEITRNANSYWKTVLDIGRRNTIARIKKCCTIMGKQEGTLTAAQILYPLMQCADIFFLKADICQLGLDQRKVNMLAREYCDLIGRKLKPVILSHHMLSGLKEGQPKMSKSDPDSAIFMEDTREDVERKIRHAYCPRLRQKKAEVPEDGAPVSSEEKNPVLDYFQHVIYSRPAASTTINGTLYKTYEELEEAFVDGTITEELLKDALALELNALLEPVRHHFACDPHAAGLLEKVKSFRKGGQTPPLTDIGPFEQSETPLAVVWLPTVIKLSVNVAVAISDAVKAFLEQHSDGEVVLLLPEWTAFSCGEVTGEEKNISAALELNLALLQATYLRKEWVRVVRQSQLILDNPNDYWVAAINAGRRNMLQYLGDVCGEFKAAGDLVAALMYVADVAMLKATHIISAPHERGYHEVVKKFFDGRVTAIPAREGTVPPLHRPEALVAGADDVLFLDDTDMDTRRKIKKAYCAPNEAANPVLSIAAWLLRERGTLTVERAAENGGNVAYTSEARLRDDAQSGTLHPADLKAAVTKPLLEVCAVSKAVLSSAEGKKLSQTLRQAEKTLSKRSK
# [8] = target: T4, Tyrosyl-tRNA synthetase, putative (Trypanosoma cruzi (strain CL Brener)); assay: Trypanosoma cruzi tyrosyl tRNA synthetase (TcYRS) SOP; type: functional; conditions: 30 µM
# [9] = target: Chromo domain-containing protein 1 (Saccharomyces cerevisiae (strain ATCC 204508 / S288c) (Baker's yeast)) (UniProt P32657); assay: ScCHD-1 Enzyme Inhibition Assay; type: functional; conditions: 30 µM; also: in the data most compounds retested in dose-response had high values
# Chromo domain-containing protein 1 (Saccharomyces cerevisiae (strain ATCC 204508 / S288c) (Baker's yeast)), sequence (P32657 whole entry, the tested form may be a part): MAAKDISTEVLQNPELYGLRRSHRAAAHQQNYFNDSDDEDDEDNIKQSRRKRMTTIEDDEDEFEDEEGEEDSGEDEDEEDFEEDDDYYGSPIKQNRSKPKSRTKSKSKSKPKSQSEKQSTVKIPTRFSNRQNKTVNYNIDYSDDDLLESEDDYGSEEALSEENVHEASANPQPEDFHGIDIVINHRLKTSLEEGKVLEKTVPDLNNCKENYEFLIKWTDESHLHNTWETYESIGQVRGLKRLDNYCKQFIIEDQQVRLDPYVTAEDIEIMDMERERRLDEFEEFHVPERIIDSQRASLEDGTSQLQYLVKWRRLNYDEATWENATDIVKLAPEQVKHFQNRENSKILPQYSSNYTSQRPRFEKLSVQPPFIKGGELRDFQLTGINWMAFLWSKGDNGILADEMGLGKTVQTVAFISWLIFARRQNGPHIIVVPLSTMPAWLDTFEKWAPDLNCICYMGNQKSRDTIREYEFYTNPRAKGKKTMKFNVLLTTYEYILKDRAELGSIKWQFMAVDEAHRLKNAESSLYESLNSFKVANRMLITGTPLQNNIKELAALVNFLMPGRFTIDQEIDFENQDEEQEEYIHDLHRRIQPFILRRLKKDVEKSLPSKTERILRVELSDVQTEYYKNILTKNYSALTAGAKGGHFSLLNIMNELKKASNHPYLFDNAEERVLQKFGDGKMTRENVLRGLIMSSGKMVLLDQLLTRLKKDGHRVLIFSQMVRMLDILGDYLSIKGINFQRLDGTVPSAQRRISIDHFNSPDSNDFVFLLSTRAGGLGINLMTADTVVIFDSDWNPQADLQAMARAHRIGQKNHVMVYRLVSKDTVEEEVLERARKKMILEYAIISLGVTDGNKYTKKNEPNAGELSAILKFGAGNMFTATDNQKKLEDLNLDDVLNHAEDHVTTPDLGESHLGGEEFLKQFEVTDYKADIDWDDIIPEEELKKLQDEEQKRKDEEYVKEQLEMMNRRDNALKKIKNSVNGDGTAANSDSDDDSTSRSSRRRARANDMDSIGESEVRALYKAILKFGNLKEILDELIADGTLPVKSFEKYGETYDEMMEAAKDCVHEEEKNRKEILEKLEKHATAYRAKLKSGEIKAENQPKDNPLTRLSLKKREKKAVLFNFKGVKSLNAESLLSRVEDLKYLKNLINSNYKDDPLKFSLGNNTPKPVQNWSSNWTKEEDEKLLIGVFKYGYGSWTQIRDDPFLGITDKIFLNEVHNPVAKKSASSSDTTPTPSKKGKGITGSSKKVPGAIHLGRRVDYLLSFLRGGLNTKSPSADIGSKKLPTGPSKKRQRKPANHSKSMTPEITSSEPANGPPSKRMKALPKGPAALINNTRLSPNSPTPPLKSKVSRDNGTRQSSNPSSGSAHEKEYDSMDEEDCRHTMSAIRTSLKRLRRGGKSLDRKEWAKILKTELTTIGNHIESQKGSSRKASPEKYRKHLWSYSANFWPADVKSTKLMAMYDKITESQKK
# Protein translocase subunit SecA (Escherichia coli (strain K12)), sequence (P10408 whole entry): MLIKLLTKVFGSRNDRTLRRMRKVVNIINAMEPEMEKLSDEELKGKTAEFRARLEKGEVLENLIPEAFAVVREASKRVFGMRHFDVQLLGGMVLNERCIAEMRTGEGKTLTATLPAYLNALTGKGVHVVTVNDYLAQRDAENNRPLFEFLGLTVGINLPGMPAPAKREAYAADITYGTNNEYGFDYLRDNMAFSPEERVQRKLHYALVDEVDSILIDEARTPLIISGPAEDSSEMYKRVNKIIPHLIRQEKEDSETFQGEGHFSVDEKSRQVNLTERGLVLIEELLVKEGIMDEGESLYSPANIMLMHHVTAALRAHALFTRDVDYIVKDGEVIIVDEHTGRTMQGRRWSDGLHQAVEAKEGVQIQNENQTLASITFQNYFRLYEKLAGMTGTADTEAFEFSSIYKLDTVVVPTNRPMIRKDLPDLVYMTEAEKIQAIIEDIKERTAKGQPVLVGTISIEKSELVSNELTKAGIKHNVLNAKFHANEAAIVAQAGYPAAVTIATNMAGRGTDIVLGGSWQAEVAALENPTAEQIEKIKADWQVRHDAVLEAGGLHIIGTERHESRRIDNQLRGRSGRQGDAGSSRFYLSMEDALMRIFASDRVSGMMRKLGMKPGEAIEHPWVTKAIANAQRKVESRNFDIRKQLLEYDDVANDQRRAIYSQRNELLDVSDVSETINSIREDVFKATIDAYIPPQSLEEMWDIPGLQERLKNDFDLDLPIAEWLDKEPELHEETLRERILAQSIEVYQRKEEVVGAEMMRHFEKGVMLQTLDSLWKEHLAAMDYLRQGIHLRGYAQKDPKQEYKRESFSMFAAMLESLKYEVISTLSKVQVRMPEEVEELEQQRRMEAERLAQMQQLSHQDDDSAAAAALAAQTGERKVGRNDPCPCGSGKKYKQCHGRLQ
SMILES,Percent Effect [1] [%],Percent Effect [2] [%],Percent Effect [3] [%],Percent Effect [4] [%],Percent Effect (Trypanosoma cruzi) [%],Percent Effect [5] [%],Percent Effect [6] [%],Percent Effect (Homo sapiens) [%],Percent Effect [7] [%],Percent Effect [8] [%],Percent Effect [9] [%]
Cc1cnn(CC2CCCN2Cc2nnsc2Cl)c1 (stereo unspecified),-4.93,0,-0.946,-0.665,-3.68,-2.66,0.573,28.5,2.46,-3.8,3.6
O=C(c1cccnc1-n1cncn1)N1CCc2ccccc2C1,-1.58,16.2,-4,13.4,4.25,1.91,8.1,4.11,5.82,9.76,-2.56
Cc1nc(N2CCOCC2)nc2c1CN(C(=O)Cc1ccccn1)CC2,1.23,0,3.27,5.25,0.688,4.14,2.66,-4.9,3.23,-1.24,0.916
CCc1cc(C)c(C(=O)N2CCCC2CC(=O)c2cnn(C)c2)o1 (stereo unspecified),-1.93,-1.27,169,-0.655,-1.13,-1.5,7.03,7.3,-1.04,0,-4.62
c1coc(-c2noc(CN3CC(n4cccn4)C3)n2)c1,-5.48,7.79,3,-4.91,0.49,1.05,2.18,19.4,3.81,9.41,-11.1
COCC(=O)NCCn1ccc2c(OC)cccc21,-0.301,17.3,0.941,6.9,0.393,-3.7,10.5,19.7,6.35,15.4,-8
N#Cc1ccc(C(=O)N2CCC3(CC2)C(=O)Nc2ccccc23)cn1,-4.93,8.11,0.0753,1.98,-0.684,2.73,9.87,0.335,10.8,18.5,-4.78
CC(=O)Nc1cccc(OCCNC(=O)N(C)Cc2ccco2)c1,-4.59,2.63,7.27,-2.99,1.46,-4.73,6.62,-1.59,4.25,0,-3.97
O=C(Cn1ccc2ccc(Br)cc21)NC[C@@H]1CCCN2CCCC[C@H]12,-9.26,-4,0.939,-2.99,-5.5,-12.8,2.03,7.57,0,-56.4,-8.03
CCC(CC)c1cc(C(=O)N2CCCC(n3cncn3)C2)on1 (stereo unspecified),-2.21,-1.39,-4.63,9.13,3.6,22.5,11.9,-8.85,1.05,5.13,0.586
Cc1cnc(CN(C)C2CCN(CCc3ccccn3)CC2)cn1,-1.96,13.5,-8.24,-5.72,5.48,-3.88,14.5,13.7,7.92,15.8,-6.34
CC(NC(=O)CCC(=O)c1cccs1)c1nnc2n1CCCCC2 (stereo unspecified),-1.87,-2.7,-8.57,-0.426,-3.06,5.73,-5.39,10,3.96,13.4,2.68
CC(Cn1cccn1)NC(=O)Nc1nnc(C2CC2)s1 (stereo unspecified),-8.16,13,2.37,7.36,1.12,-0.356,-0.845,10.7,7.77,12.2,-5.78
CN(Cc1ncc[nH]1)CC(c1cccs1)N1CCOCC1 (stereo unspecified),-0.354,13.5,-12.7,-6.28,4.92,-1.29,12.4,17.4,11.9,23.2,-5.94
O=C(NS(=O)(=O)c1ccccc1Cl)c1cccc2c1OCCO2,-5.38,5.48,-3.79,16.7,3.53,8.64,10.7,7.24,-10.8,-10,96.7
CCN1CCN(S(=O)(=O)c2cc(C)c(Cl)cc2Cl)CC1,-6.87,-2.6,4.8,4.35,-2.85,1.38,-0.166,13.9,-3.23,-6.17,4.8
